Source: PubChem BioAssay
Several values for one entry are separate records, joined by “and”; a condition that tells them apart may be missing. Identical values can stand only once. Activity calls are given as the source filed them. Unless noted, no stated cut-off is given here; in the data, active means inhibition above about 80%; inactive means the rest.

Assays:
[1] = sensitizers of A549 cells to miR-34 induction, primary screen, imaging, A549 dox-inducible miR-34, nuclei and caspase counts (AID 1347080;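 active means compounds whose cell count with miR-34 switched on is under 0.7 times the count with it off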); conditions: A549 miR-34 inducible, Hoechst nuclei count, 48 h
[2] = survival rescue of mitochondrial mutant cells in low glucose, primary screen, MELAS cybrids, Rieske KO mouse fibroblasts, CellTiter-Glo (AID 1508586;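 active means mean z-score across replicates of 1.96 or higher in either the MELAS or the Rieske mutant cell line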;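 further: z relative to plate mean and SD of compound and empty wells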)
[3] = viability rescue of complex I mutant cybrids, primary screen, cell-based, galactose medium, ATP luminescence (AID 1645843;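 active means z-score of at least 1.8 in each of two replicates, scored against plate mean and spread of sample wells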;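 further: positive z means more ATP and so rescue of galactose-driven cybrid death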); conditions: complex I mutant cybrid cells, 72 h, stronger effect = higher value
[4] = LFS_MB_P medulloblastoma growth inhibition, cell-based, chromothripsis tumors, cisplatin or BGB combos (AID 1671449); conditions: LFS_MB_P medulloblastoma cells;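 further: cells exposed for 96 hours; 0% = vehicle DMSO and 100% = killing by high DMSO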
[5] = HDN33 neuroblastoma growth inhibition, cell-based, chromothripsis tumors, cisplatin or BGB combos (AID 1671450); conditions: HDN33 neuroblastoma cells, stronger effect = higher value;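 further: cells exposed to compound for four days; 0% = vehicle DMSO and 100% = cell killing by high DMSO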
[6] = ICB984 medulloblastoma cell growth inhibition, synergistic combos for chromothripsis tumors, cisplatin or BGB combos (AID 1671451; call rule not given here;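 further: cells exposed for 96 hours before readout; 0% = vehicle DMSO and 100% = killing by high DMSO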); conditions: ICB984 medulloblastoma cells, drug combinations, stronger effect = higher value
[7] = LFS_MB_1R medulloblastoma cell growth inhibition, synergistic combos for chromothripsis tumors, cisplatin or BGB combos (AID 1671452); conditions: LFS_MB_1R medulloblastoma cells, stronger effect = higher value;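 further: cells exposed for 96 hours before readout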
[8] = HTB85 osteosarcoma cell growth inhibition, synergistic combos for chromothripsis tumors, BGB or cisplatin IC20 combos (AID 1671453); conditions: HTB85 osteosarcoma cells, drug combinations, stronger effect = higher value;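 further: cells exposed for 96 hours before readout; 0% = vehicle DMSO and 100% = high DMSO killing control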
[9] = CRL2098 osteosarcoma cell growth inhibition, synergistic combos for chromothripsis tumors, BGB or cisplatin IC20 combos (AID 1671454); conditions: CRL2098 osteosarcoma cells, drug combinations, stronger effect = higher value;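 further: cells exposed for 96 h before readout; 0% = vehicle DMSO and 100% = killing by high DMSO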
[10] = HD-MB03 medulloblastoma cell growth inhibition, synergistic combos for chromothripsis tumors, BGB or cisplatin IC20 combos (AID 1671455; in the data active means inhibition above about 83%;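 further: 0% = vehicle DMSO and 100% = high DMSO as cytotoxic control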); conditions: HD-MB03 medulloblastoma cells, stronger effect = higher value
[11] = UWB1.289 ovarian carcinoma cell growth inhibition, synergistic combos for chromothripsis tumors, BGB or cisplatin combos (AID 1671456); conditions: UWB1.289 ovarian carcinoma cells, stronger effect = higher value;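 further: cells exposed to compound for four days; 0% = vehicle DMSO and 100% = killing by high DMSO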
[12] = LFS_MB_2R medulloblastoma cell growth inhibition, synergistic combos for chromothripsis tumors, cisplatin combos (AID 1671457); conditions: LFS_MB_2R medulloblastoma cells, stronger effect = higher value;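 further: cells exposed to compound for four days before readout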
[13] = MDA-MB-436 breast carcinoma cell growth inhibition, synergistic combos for chromothripsis tumors, BGB or cisplatin combos (AID 1671458; call rule not given here;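 further: cells exposed for 96 hours; 0% = vehicle DMSO and 100% = killing by high DMSO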); conditions: MDA-MB-436 breast carcinoma growth inhibition, drug combinations, stronger effect = higher value
[14] = UWB1.289_BRCA1 ovarian cancer growth, cell-based, BGB or cisplatin combinations (AID 1671459); conditions: UWB1.289 BRCA1 ovarian carcinoma, drug combinations, stronger effect = higher value
[15] = human astrocyte viability loss, single and combined drugs, cytotoxicity control for chromothriptic childhood tumor combination screen, cell-based, BGB or cisplatin IC20 combos (AID 1671460); conditions: Human astrocytes, drug combinations, stronger effect = higher value;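 further: cells exposed to compounds for 96 hours before viability readout; 0% = vehicle and 100% = killing control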
[16] = growth inhibition of BT084 medulloblastoma cells, cell-based, ICGC_MB145, cisplatin and BGB IC40 combos (AID 1671461); conditions: drug combinations, stronger effect = higher value;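 further: cells exposed to drugs for 96 hours; 0% = vehicle DMSO and 100% = high DMSO full killing control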
[17] = growth inhibition of RCMB18 medulloblastoma cells, cell-based, cisplatin and BGB IC40 combos (AID 1671462); conditions: stronger effect = higher value;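 further: cells exposed to compound for four days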
[18] = growth inhibition of CRL1545 osteosarcoma cells, cell-based, cisplatin and BGB IC20 combos (AID 1671464); conditions: stronger effect = higher value;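 further: cells exposed to compound for 96 hours before readout; 0% = vehicle DMSO and 100% = high DMSO killing control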
[19] = measured here: combination with BGB IC40, at 0.05 µM
[20] = measured here: with BGB IC20 combination, at 0.5 µM
[21] = measured here: with cisplatin IC20 combination, at 0.5 µM
[22] = measured here: combination with cisplatin, at 0.5 µM
[23] = measured here: combination with cisplatin, at 5 µM

In the case of Nc1nc(Cl)nc2c1ncn2C1CC(O)C(CO)O1 (stereo not given), the fold change ([1]; stronger effect = lower value, cell number ratio, induced over uninduced) is reported as 0.657 (active) and 0.485 (active), the fold change ([1]; measured here: relative caspase fold change +Dox/-Dox) is reported as 3.27 and 5.56 and the cell count ([1]; measured here: total cells with miR-34 induction, stronger effect = lower value) is reported as 1440 and 1620. The cell count ([1]; measured here: total cells without miR-34 induction) was 2200 and 3330, the z-score ([2]; MELAS cybrid survival, CellTiter-Glo 48 h, stronger effect = higher value) was 0.255 (inactive) and the z-score ([2]; Rieske KO mouse fibroblast survival, CellTiter-Glo 72 h) was 0.0981. For the same compound, the z-score [3] was -1.71 (inactive), the inhibition ([4]; at 0.5 µM, stronger effect = higher value) was -16% (inactive) and 3.33% (inactive) and the inhibition ([4]; measured here: combination with BGB IC20, at 0.005 µM) was -14.4% and 7.64%. The inhibition ([4]; measured here: combination with BGB IC40, at 0.005 µM) was -28.7% and 21.8%, the inhibition [4, 19] was -54.9% and 15% and the inhibition ([4]; measured here: combination with cisplatin, at 0.5 µM, stronger effect = higher value) was -23.7% and 50.7%. For the same compound, the inhibition ([4]; measured here: combination with cisplatin, at 5 µM, stronger effect = higher value) was 76.7% and 86.2%, the inhibition ([5]; BGB combo, at 5 µM) was 83.3% and 87.6% and the inhibition ([5]; at 0.5 µM) was 6.11% (inactive) and 14.7% (inactive). The inhibition ([5]; cisplatin combo, at 5 µM) was 79% and 81.5%, the inhibition [5, 20] was 10.3% and 9.34% and the inhibition [5, 21] was -1.24% and 16.1%. For the same compound, the inhibition ([5]; single agent, at 5 µM) was 84.5% and 87.2%, the inhibition ([6]; BGB IC20 combo, at 0.005 µM) was -1.92% and -30.4% and the inhibition ([6]; BGB IC40 combo, at 0.005 µM) was -14.5% and -25.7%. The inhibition ([6]; BGB IC40 combo, at 0.05 µM) was -14.6% and -11.7%, the inhibition ([6]; at 0.5 µM) was -34.2% (inactive) and -10.6% (inactive) and the inhibition ([6]; cisplatin combo, at 0.05 µM) was -18.7% and -11.7%. The inhibition ([6]; cisplatin combo, at 0.5 µM) was -35.7% and -23.4%, the inhibition ([6]; cisplatin combo, at 5 µM) was -35.2% and -39.5% and the inhibition ([6]; measured here: 5 uM single agent, at 5 µM) was -14.9% and -11.7%. The inhibition ([7]; at 0.5 µM) was -20.9% (inactive) and -13% (inactive), the inhibition [7, 19] was -46.2% and -32.5% and the inhibition [7, 22] was 26.2% and 30.5%. The inhibition [7, 23] was 52% and 76.7%, the inhibition ([8]; at 0.5 µM) was 22.5% (inactive) and 18.5% (inactive) and the inhibition ([8]; measured here: with BGB IC20, at 0.5 µM) was 21.3% and 13.2%. For the same compound, the inhibition ([8]; measured here: with BGB IC20, at 5 µM) was 92.2% and 94.6%, the inhibition ([8]; measured here: with cisplatin IC20, at 0.5 µM) was 10.1% and 11.2% and the inhibition ([8]; measured here: with cisplatin IC20, at 5 µM) was 90.5% and 90%. The inhibition ([8]; single agent, at 5 µM) was 94.7% and 91.5%, the inhibition ([9]; at 0.5 µM) was -92.1% (inactive) and -37.1% (inactive) and the inhibition ([9]; measured here: combination with BGB at IC20, at 0.5 µM) was -60.9% and -36.5%. The inhibition ([9]; measured here: combination with cisplatin at IC20, at 0.5 µM) was -146% and -71.4%, the inhibition ([10]; at 0.5 µM) was 93.4% (active) and 93.2% (active) and the inhibition ([10]; measured here: combo with BGB at IC20, at 0.5 µM) was 87.7% and 88.9%. For the same compound, the inhibition ([10]; measured here: combo with cisplatin at IC20, at 0.5 µM) was 96.3% and 94.8%, the inhibition ([11]; at 0.5 µM) was 12.5% (inactive) and 14.8% (inactive) and the inhibition ([11]; measured here: inhibition with BGB combination, at 0.05 µM) was -7.25% and -6.1%. For the same compound, the inhibition ([11]; measured here: inhibition with cisplatin combination, at 0.05 µM) was -13.8% and -6.66%, the inhibition ([12]; at 0.5 µM) was -3.57% (inactive) and 10.2% (inactive) and the inhibition [12, 22] was 24.5% and 43.1%. For the same compound, the inhibition [12, 23] was 61.9% and 69.5%, the inhibition ([13]; at 0.5 µM) was 3.02% (inactive) and 2.95% (inactive) and the inhibition ([13]; measured here: BGB combination, at 0.5 µM) was -5.54% and -2.62%. For the same compound, the inhibition ([13]; measured here: BGB combination, at 5 µM) was 46.1% and 53.6%, the inhibition ([13]; measured here: cisplatin combination, at 0.5 µM) was -4.37% and -12.8% and the inhibition ([13]; measured here: cisplatin combination, at 5 µM) was 61.1% and 70%. For the same compound, the inhibition ([14]; BGB combination, concentration series, at 5 µM) was 43.2% and 57.7%, the inhibition ([14]; at 0.5 µM) was 20.9% (inactive) and 19.3% (inactive) and the inhibition ([14]; cisplatin combination, concentration series, at 5 µM) was 48.4% and 63.7%. For the same compound, the inhibition ([15]; at 0.5 µM) was 58.1% (inactive) and 38.4% (inactive), the inhibition ([15]; measured here: combo with BGB IC20, at 0.5 µM) was 62.6% and 39.2% and the inhibition ([15]; measured here: combo with cisplatin IC20, at 0.5 µM) was 42.6% and 31.2%. For the same compound, the inhibition ([16]; at 0.5 µM) was -0.858% (inactive) and 10.4% (inactive), the inhibition ([16]; cisplatin combination, at 0.5 µM) was 37.2% and 42% and the inhibition ([16]; cisplatin combination, at 5 µM) was 65.8% and 54%. The inhibition ([16]; measured here: BGB IC40 combination 0.05 uM, at 0.05 µM) was -30.7% and 12.8%, the inhibition ([16]; single agent, at 5 µM) was 1.68% and 7.77% and the inhibition ([17]; at 0.5 µM) was 19.1% (inactive) and 26.3% (inactive). For the same compound, the inhibition ([17]; cisplatin combo, at 5 µM) was 83.6% and 81.2%, the inhibition ([17]; measured here: BGB IC40 combination, at 0.05 µM) was -5.46% and 2.56% and the inhibition [17, 22] was 70.6% and 65.1%. The inhibition ([17]; single agent, at 5 µM) was 27.8% and 40.5%, the inhibition ([18]; at 0.5 µM) was -27.8% (inactive) and -35.8% (inactive) and the inhibition [18, 20] was -14.9% and -11.9%. The inhibition [18, 21] was -36.5% and -47.7%, the inhibition ([18]; single agent, at 0.05 µM) was -95.3% and 17.3% and the inhibition ([18]; single agent, at 5 µM) was 75.8% and 80.1%.
